In ChEMBL document CHEMBL1961873, “Compounds: GSK PKIS; Assays: Nanosyn kinase panel” (2012):

How the values were obtained:
[1] = molecular target: Mitogen-activated protein kinase 3 (Homo sapiens) (UniProt P27361); conditions: at 1 µM;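 note: values are mean percent inhibition of MAPK3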
[2] = molecular target: SRSF protein kinase 3 (Homo sapiens) (UniProt Q9UPE1); conditions: at 0.1 µM
[3] = molecular target: SRSF protein kinase 3 (Homo sapiens) (UniProt Q9UPE1); conditions: at 1 µM
[4] = molecular target: Mitogen-activated protein kinase 14 (Homo sapiens) (UniProt Q16539); conditions: at 0.1 µM
Sequence of Mitogen-activated protein kinase 14 (Homo sapiens) (Q16539 whole entry): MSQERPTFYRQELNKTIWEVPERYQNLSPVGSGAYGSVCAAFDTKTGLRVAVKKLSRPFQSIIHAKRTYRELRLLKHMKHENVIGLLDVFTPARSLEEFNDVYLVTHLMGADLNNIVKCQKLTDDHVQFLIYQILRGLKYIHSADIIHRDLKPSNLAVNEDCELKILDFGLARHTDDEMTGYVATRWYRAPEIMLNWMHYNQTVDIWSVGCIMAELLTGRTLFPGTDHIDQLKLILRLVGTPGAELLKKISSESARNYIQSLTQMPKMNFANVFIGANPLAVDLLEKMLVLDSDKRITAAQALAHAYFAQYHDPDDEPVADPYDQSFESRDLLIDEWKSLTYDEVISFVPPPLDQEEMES

[5] = molecular target: Mitogen-activated protein kinase 14 (Homo sapiens) (UniProt Q16539); conditions: at 1 µM
[6] = molecular target: Mitogen-activated protein kinase 11 (Homo sapiens) (UniProt Q15759); conditions: at 0.1 µM
Sequence of Mitogen-activated protein kinase 11 (Homo sapiens) (Q15759 whole entry): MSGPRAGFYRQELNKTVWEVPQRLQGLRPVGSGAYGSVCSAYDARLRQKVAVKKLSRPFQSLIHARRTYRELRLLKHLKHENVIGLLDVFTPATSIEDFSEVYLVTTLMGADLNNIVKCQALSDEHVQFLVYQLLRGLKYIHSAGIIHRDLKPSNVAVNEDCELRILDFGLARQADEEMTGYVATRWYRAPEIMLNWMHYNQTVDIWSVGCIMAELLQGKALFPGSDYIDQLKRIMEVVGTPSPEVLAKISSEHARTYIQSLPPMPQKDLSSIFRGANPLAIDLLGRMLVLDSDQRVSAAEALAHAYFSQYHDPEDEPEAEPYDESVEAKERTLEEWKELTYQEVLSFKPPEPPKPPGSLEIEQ

[7] = molecular target: Mitogen-activated protein kinase 11 (Homo sapiens) (UniProt Q15759); conditions: at 1 µM
[8] = molecular target: T1, Mitogen-activated protein kinase 13 (Homo sapiens) (UniProt O15264); conditions: at 0.1 µM
T1 sequence (whole entry): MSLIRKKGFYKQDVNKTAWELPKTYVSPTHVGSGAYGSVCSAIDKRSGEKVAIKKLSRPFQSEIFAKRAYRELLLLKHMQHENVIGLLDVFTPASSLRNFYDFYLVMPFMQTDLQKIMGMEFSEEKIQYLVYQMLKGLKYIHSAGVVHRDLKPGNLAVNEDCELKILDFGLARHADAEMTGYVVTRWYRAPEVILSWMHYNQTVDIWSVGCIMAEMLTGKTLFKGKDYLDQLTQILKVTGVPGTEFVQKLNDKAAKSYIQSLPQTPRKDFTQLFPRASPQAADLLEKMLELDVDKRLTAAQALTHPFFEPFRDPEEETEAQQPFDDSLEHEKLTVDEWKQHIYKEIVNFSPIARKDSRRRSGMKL

[9] = molecular target: T1, Mitogen-activated protein kinase 13 (Homo sapiens); conditions: at 1 µM
[10] = molecular target: T2, Mitogen-activated protein kinase 12 (Homo sapiens) (UniProt P53778); conditions: at 0.1 µM
T2 sequence (whole entry): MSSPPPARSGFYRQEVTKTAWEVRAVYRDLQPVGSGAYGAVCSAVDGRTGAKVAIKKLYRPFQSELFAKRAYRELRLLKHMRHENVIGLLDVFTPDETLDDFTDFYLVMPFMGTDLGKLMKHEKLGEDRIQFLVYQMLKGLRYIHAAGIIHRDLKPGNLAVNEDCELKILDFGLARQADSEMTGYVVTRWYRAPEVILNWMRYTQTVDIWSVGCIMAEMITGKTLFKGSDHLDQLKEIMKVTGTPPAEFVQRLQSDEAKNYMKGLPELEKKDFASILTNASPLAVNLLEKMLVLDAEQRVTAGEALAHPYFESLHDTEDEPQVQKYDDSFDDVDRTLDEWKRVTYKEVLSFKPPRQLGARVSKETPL

[11] = molecular target: T2, Mitogen-activated protein kinase 12 (Homo sapiens); conditions: at 1 µM
[12] = molecular target: SRSF protein kinase 1 (Homo sapiens) (UniProt Q96SB4); conditions: at 0.1 µM
Sequence of SRSF protein kinase 1 (Homo sapiens) (Q96SB4 whole entry, canonical isoform): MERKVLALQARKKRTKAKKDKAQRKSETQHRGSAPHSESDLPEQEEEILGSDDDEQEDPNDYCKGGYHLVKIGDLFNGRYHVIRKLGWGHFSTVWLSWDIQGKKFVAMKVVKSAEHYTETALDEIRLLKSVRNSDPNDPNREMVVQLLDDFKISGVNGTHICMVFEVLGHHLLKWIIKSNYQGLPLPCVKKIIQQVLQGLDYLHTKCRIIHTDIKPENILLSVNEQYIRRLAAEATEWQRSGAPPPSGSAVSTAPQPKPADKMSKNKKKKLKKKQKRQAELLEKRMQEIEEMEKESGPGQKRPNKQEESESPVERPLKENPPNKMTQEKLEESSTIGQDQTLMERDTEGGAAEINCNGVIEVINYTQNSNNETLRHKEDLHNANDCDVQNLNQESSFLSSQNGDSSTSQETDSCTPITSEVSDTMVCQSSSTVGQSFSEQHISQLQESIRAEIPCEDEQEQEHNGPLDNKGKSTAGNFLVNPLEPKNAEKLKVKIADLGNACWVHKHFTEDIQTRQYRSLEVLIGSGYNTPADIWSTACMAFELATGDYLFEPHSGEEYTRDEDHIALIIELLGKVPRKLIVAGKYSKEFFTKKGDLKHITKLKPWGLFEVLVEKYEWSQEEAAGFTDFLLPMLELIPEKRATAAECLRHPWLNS

[13] = molecular target: SRSF protein kinase 1 (Homo sapiens) (UniProt Q96SB4); conditions: at 1 µM
[14] = molecular target: Phosphatidylinositol 4,5-bisphosphate 3-kinase catalytic subunit alpha isoform (Homo sapiens) (UniProt P42336); conditions: at 0.1 µM
Sequence of Phosphatidylinositol 4,5-bisphosphate 3-kinase catalytic subunit alpha isoform (Homo sapiens) (P42336 whole entry, canonical isoform): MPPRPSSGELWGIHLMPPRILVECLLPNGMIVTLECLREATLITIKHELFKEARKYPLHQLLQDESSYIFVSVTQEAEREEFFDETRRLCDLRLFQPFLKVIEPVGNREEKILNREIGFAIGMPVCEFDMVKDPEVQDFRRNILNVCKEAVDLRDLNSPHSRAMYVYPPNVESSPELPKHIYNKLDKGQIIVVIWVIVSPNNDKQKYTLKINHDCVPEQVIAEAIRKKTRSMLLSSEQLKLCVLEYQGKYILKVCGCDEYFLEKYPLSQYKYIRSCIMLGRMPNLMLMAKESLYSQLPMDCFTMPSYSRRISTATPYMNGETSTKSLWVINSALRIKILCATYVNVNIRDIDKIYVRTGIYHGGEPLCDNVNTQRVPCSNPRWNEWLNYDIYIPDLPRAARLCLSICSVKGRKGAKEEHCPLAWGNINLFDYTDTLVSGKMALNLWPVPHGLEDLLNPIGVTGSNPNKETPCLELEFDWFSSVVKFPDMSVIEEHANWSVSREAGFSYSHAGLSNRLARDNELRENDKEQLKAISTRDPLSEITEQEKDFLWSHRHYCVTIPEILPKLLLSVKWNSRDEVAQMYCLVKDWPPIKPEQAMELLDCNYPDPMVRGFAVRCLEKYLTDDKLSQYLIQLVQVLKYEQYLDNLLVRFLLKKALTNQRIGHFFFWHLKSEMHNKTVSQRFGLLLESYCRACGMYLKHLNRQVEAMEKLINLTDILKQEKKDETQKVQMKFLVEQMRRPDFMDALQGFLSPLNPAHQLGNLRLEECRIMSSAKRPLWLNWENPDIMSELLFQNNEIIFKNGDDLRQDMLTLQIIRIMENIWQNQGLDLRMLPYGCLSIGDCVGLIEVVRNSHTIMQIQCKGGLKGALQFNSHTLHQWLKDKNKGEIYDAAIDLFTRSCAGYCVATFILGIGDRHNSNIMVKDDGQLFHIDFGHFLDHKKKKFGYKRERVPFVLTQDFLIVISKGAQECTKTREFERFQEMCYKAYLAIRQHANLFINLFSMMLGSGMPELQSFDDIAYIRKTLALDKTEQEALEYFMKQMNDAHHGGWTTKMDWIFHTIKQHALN

[15] = molecular target: Phosphatidylinositol 4,5-bisphosphate 3-kinase catalytic subunit alpha isoform (Homo sapiens) (UniProt P42336); conditions: at 1 µM
[16] = molecular target: T3, Phosphatidylinositol 4,5-bisphosphate 3-kinase catalytic subunit delta isoform (Homo sapiens) (UniProt O00329); conditions: at 0.1 µM
T3 sequence (whole entry): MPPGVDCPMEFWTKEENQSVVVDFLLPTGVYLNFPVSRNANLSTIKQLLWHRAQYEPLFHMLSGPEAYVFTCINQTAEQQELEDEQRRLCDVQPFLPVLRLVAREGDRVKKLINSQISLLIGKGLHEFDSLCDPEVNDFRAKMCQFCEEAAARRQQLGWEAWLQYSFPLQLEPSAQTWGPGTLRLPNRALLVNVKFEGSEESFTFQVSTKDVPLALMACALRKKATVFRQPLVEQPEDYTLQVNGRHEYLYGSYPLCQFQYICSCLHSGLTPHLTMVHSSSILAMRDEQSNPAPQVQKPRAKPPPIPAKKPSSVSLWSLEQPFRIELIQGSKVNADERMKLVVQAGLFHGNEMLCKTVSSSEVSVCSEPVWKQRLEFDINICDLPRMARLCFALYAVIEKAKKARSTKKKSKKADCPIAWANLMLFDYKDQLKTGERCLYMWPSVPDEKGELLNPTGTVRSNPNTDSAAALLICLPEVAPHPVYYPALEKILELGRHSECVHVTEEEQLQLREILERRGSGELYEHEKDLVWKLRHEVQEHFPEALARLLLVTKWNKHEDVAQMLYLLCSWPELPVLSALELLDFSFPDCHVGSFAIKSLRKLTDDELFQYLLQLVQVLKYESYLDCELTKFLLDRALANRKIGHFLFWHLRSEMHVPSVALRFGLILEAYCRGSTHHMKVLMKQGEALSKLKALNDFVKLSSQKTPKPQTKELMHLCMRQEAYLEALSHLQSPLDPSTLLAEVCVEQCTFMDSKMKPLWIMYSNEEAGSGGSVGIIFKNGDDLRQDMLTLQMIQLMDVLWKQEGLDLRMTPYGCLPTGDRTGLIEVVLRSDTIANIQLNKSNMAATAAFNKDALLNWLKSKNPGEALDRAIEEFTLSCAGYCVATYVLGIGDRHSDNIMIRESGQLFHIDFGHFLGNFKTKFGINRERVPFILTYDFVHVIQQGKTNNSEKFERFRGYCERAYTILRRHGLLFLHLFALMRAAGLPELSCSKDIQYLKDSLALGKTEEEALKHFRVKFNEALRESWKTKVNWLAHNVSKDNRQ

[17] = molecular target: T3, Phosphatidylinositol 4,5-bisphosphate 3-kinase catalytic subunit delta isoform (Homo sapiens); conditions: at 1 µM
[18] = molecular target: Phosphatidylinositol 4-kinase beta (Homo sapiens) (UniProt Q9UBF8); conditions: at 0.1 µM
Sequence of Phosphatidylinositol 4-kinase beta (Homo sapiens) (Q9UBF8 2-816 limits assumed): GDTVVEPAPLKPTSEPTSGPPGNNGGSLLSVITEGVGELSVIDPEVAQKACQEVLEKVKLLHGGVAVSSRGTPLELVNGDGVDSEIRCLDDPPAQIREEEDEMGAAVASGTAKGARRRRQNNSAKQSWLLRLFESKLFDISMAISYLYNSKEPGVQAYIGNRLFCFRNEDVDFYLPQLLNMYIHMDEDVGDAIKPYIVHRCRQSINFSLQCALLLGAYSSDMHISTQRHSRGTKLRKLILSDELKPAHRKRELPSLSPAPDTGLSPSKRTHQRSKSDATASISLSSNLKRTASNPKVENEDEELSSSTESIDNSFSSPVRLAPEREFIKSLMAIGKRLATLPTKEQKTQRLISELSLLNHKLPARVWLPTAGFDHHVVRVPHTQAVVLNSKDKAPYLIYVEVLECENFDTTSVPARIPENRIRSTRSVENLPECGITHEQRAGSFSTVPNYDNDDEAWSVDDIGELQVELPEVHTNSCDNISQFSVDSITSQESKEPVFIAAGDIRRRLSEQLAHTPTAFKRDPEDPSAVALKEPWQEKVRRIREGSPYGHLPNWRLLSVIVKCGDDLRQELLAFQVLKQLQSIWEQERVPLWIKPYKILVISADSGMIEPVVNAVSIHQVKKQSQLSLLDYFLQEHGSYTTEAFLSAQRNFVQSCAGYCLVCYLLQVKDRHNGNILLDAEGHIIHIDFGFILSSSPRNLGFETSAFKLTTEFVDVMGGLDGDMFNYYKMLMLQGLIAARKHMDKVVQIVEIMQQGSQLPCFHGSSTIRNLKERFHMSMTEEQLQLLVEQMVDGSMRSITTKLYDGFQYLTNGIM

[19] = molecular target: Phosphatidylinositol 4-kinase beta (Homo sapiens) (UniProt Q9UBF8); conditions: at 1 µM
[20] = molecular target: Sphingosine kinase 1 (Homo sapiens) (UniProt Q9NYA1); conditions: at 0.1 µM;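 note: mean percent inhibition of SPHK1 activity, measured within the GSK PKIS screening panel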
Sequence of Sphingosine kinase 1 (Homo sapiens) (Q9NYA1 whole entry): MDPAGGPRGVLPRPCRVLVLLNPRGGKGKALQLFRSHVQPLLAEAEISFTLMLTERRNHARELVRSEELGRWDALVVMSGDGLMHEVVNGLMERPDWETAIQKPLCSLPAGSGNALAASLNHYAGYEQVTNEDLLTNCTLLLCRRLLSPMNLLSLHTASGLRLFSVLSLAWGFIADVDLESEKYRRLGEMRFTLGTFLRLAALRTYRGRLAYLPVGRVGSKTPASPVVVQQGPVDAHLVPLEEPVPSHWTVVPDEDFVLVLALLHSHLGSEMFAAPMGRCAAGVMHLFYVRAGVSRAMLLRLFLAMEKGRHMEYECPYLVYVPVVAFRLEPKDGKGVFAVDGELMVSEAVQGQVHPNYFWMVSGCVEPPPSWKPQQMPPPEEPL

Sequence of SRSF protein kinase 3 (Homo sapiens) (Q9UPE1 whole entry): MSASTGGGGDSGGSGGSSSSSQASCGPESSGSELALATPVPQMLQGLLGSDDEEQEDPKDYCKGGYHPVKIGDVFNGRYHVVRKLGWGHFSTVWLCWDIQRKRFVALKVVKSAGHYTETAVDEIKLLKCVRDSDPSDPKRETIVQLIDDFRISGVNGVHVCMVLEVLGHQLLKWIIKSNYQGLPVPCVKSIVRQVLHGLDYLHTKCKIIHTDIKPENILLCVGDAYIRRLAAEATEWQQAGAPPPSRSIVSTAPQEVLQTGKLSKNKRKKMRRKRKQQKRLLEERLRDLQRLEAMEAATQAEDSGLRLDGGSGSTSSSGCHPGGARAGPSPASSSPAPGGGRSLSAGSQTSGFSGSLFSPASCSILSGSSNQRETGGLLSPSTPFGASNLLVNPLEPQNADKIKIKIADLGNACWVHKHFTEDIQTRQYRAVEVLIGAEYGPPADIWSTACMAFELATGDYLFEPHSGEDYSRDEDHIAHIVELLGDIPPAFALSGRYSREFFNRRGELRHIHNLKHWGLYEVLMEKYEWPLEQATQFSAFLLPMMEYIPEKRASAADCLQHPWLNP
Sequence of Mitogen-activated protein kinase 3 (Homo sapiens) (P27361 whole entry): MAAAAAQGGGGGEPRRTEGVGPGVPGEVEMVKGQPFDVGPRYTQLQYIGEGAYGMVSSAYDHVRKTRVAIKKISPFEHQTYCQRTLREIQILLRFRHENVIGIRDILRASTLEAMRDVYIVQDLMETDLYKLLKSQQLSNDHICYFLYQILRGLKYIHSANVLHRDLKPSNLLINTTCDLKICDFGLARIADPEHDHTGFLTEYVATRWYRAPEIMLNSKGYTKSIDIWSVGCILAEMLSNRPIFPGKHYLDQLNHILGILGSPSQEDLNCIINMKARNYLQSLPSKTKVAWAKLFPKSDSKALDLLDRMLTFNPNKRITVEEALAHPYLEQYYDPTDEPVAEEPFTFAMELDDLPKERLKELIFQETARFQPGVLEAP

Structure (SMILES)	inhibition [1] [%]	inhibition [2] [%]	inhibition [3] [%]	inhibition [4] [%]	inhibition [5] [%]	inhibition [6] [%]	inhibition [7] [%]	inhibition [8] [%]	inhibition [9] [%]	inhibition [10] [%]	inhibition [11] [%]	inhibition [12] [%]	inhibition [13] [%]	inhibition [14] [%]	inhibition [15] [%]	inhibition [16] [%]	inhibition [17] [%]	inhibition [18] [%]	inhibition [19] [%]	inhibition [20] [%]
c1ccc(Oc2ccc(Nc3ncc(-c4ccccc4)o3)cc2)cc1	1.29	0.57	0.33	5.45	8.09	-0.05	4.25	1.2	0.96	-0.32	1.07	-0.83	0.96	4.13	5.69	6.64	7.88	2.11	4.73	0.41
CCc1ccc(Oc2nccc(-c3c(-c4ccc(F)cc4)ncn3C3CCNCC3)n2)cc1	8.24	3.09	0.07	–	–	–	–	–	–	–	–	-2.85	-3.81	3.74	3.81	1.87	6.26	3.17	2.82	1.33
COc1cccc(/C=N/Nc2ncnc3c2cnn3-c2cccc(OC)c2)c1	2.47	-1.31	-0.75	5.18	5.34	2.68	2.6	4	4.61	3.43	4.21	-3.08	-2.5	4.36	1.65	0.9	1.58	3.72	2.27	2.07
NC(=O)c1ccc(Oc2nccc(-c3c(-c4ccc(F)cc4)ncn3C3CCNCC3)n2)cc1	5.38	1.1	-0.11	–	–	–	–	–	–	–	–	-2.65	-1.89	6.13	8.85	0.53	5.87	2.26	2.71	2.48
COc1cc2ncn(-c3cc(OCc4cccs4)c(C(N)=O)s3)c2cc1OC	4.45	0.87	–	16.9	12.3	3.88	5.4	0.78	1.21	2	1.93	1.92	7.84	2.89	8.89	2.03	12.9	4.6	-3.17	0.03
Fc1ccc(-c2ncn(C3CCNCC3)c2-c2ccnc(Oc3ccc(Oc4ccccc4)cc3)n2)cc1	5.57	4.51	-0.81	–	–	–	–	–	–	–	–	-3.18	-2.43	3.74	2.92	-0.16	2.82	-2.22	5.8	1.17
O=C1Nc2ccc(I)cc2C1=Cc1cc(Br)c(O)c(Br)c1	96.8	3.61	0.2	5.09	8.57	1.97	4.59	–	4.77	3.23	6.31	-3.87	-2.51	6.08	23.5	–	–	-3.41	32.6	-1.83
NC(=O)c1cc(-c2ccncc2)cc(-c2ccccc2)c1N	5.5	-0.96	-0.93	6.9	14.9	6.98	14.8	2.69	5.81	0.76	3.34	-1.6	-0.84	4.53	6.5	3.68	5.3	0.64	3.86	-0.86
NS(=O)(=O)c1ccc(N/N=C2\C(=O)Nc3ccc(-c4cnco4)cc32)cc1	3.04	-2.14	-0.18	2.88	2.83	0.43	2.84	2.15	2.61	2.22	5.43	-1.9	-0.75	1.34	-0.11	0.72	-0.54	1.44	2.18	-0.25
CN(c1ccc(NC(=O)Nc2c(Cl)cccc2Cl)cc1)c1ccnc(Nc2cccc(CS(C)(=O)=O)c2)n1	4.66	0.97	2.4	2.39	3.34	1.5	4.6	1.53	1.46	-0.44	-0.86	-0.25	2.16	0.53	-1.22	0.12	-1.62	3.66	3.73	-0.6
N#Cc1ccc(Oc2nccc(-c3c(-c4ccc(F)cc4)ncn3C3CCNCC3)n2)cc1	6.42	-1.55	-0.03	–	–	–	–	–	–	–	–	-3.52	-3.38	5.16	19.6	2.8	17.6	1.26	1.85	0.59
CNC(=O)c1cncc(/C=C/c2c(C)cccc2C)c1	3.65	-0.82	2.87	1.86	7.55	0.94	2.24	-0.85	-0.13	-0.99	-0.37	0.32	0.21	-1.85	-3.99	-1.64	-1.98	3.95	0.59	0.03
CN(C)c1ccc2c(c1)/C(=C/Nc1ccc(S(N)(=O)=O)cc1)C(=O)N2	2.21	-1.98	-1.04	1.18	2.39	1.4	0.72	6.36	1.98	2.6	1.82	-1.68	-2.04	0.45	4.82	0.7	4.54	-6.01	3.23	3.41
C/C(Nc1ccc(S(N)(=O)=O)cc1)=C1/C(=O)Nc2ccccc21	0.88	-1.51	-1.15	2.61	3.43	1.67	7.87	-0.85	-1.14	-1.08	-1.66	2.04	1.41	0.42	1.42	2.42	3.52	-1.12	-0.13	-1.38
